MazF activator: activators of E. coli MazEF toxin-antitoxin RNase, primary screen, biochemical, fluorescence, uHTS; Endoribonuclease toxin MazF (Escherichia coli (strain K12)), P0AE70; FAM/BHQ RNA-DNA oligo cleavage fluorescence, 5 h; activation, % at 20 µM; hit rate 0.32% among 350,000; in the data active means activation above about 50%
Target sequence (P0AE70 whole entry, looked up): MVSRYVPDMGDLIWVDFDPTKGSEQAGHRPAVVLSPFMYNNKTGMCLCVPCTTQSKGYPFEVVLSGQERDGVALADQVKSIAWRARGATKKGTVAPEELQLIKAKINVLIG
BoNT F protease: BoNT/F light chain protease inhibitors, primary screen, biochemical, flow cytometry, MLPCN library. Multiplex microsphere protease cleavage assay. hit rate 0.22% among 360,000. Botulinum neurotoxin type F light chain protease (Clostridium botulinum). inhibition, % at 10 µM. AID 588497, 2011; in the data active means inhibition above about 35%, passing the limit was not always enough; inconclusive means no clear call, values can overlap the other calls
Anthrax LF inh2: Bacillus anthracis LF protease inhibitors, primary screen, biochemical, multiplex microsphere, MLPCN library. Lethal factor (Bacillus anthracis), P15917. multiplex microsphere protease cleavage assay. inhibition, % at 10 µM. hit rate 0.12% among 360,000
Autofluor counter: counter-screen for toxin protease inhibitors: compound fluorescence | compound autofluorescence counterscreen, microsphere flow cytometry; hits give high values | fluorescence intensity (test concentration not listed) | hit rate 3.1% among 360,000; in the data active means fluorescence intensity above about 16000; inconclusive means no clear call, values can overlap the other calls
BoNT A protease: BoNT/A light chain protease inhibitors, primary screen, biochemical, flow cytometry, MLPCN library; inhibition, % at 10 µM; hit rate 0.17% among 360,000; AID 588499, 2011; multiplex microsphere protease substrate cleavage
Numbers stand for hits. Compounds with a hit are over-represented: about 3.7% of the library has one in this group of screens. Unless noted, no stated cut-off is given here; in the data, active means inhibition above about 30%; inconclusive means no clear call, values can overlap the other calls; inactive means below that.

For CCOCCCNC(=S)NNC(=O)CCn1nc(C)c(Br)c1C the results were MazF activator inactive, BoNT F protease inactive, Anthrax LF inh2 inactive, Autofluor counter 24089 and BoNT A protease inactive.
`COCC(=O)Nc1cc(C)cn(Cc2c(F)cccc2Cl)c1=O` gave MazF activator inactive, BoNT F protease inconclusive, Anthrax LF inh2 inactive, Autofluor counter inactive and BoNT A protease inactive.
O=C(c1cc(-c2ccc(Cl)cc2)n[nH]1)N1CCc2ccccc2C1 was read as MazF activator inactive, BoNT F protease inactive, Anthrax LF inh2 inactive, Autofluor counter inactive and BoNT A protease inactive.
`Cc1ccc(-c2noc(CCC(=O)NCc3ccco3)n2)cc1` gave MazF activator inactive, BoNT F protease inactive, Anthrax LF inh2 inactive, Autofluor counter 19424 and BoNT A protease inactive.
`CN1CCN(S(=O)(=O)c2ccc3c(c2)OCCO3)CC1` gave MazF activator inactive, BoNT F protease inactive, Anthrax LF inh2 inactive, Autofluor counter inactive and BoNT A protease inactive.
`COc1ccc(Oc2nc3ccccc3nc2C(F)(F)F)cc1` gave MazF activator inactive, BoNT F protease inactive, Anthrax LF inh2 inactive, Autofluor counter 23577 and BoNT A protease inactive.
`CC(=O)Oc1ccc(N2C(=O)C3C4C=CC(CO)(O4)C3C2=O)cc1` (centres undefined) gave MazF activator inactive, BoNT F protease inactive, Anthrax LF inh2 inactive, Autofluor counter inactive and BoNT A protease inactive.
`CCOC(=O)CC(=O)CSc1ccc2nnc(-c3ccc(C)cc3)n2n1` gave MazF activator inactive, BoNT F protease inactive, Anthrax LF inh2 inactive, Autofluor counter 22080 and BoNT A protease inactive.
Screening CCOC(=O)C1=C(C)NC2=C(C(=O)CC(C)(C)C2)C1c1cccc(C)n1 (centres undefined) returned MazF activator inactive, BoNT F protease inactive, Anthrax LF inh2 inactive, Autofluor counter 20812 and BoNT A protease inactive.
For CCCOc1ccc(OCCNC2CCCC2)cc1 the results were MazF activator inactive, BoNT F protease inactive, Anthrax LF inh2 inactive, Autofluor counter 20118 and BoNT A protease inactive.
Screening COc1ccc(CCn2c(SCC(=O)Nc3cc(C)on3)nc3ccsc3c2=O)cc1OC returned MazF activator inactive, BoNT F protease inactive, Anthrax LF inh2 inactive, Autofluor counter 19488 and BoNT A protease inactive.
`CN(C)CC(C)(C)CNC(=O)c1cc(=O)c2ccccc2o1` gave MazF activator inactive, BoNT F protease inactive, Anthrax LF inh2 inactive, Autofluor counter 21817 and BoNT A protease inactive.
CC(=O)c1cc(C(=O)Nc2ccc(C(=O)O)cc2)oc1C was read as MazF activator inactive, BoNT F protease inactive, Anthrax LF inh2 inactive, Autofluor counter inactive and BoNT A protease inactive.
For CC(C)Sc1nc(C(F)(F)F)cc(=O)n1-c1ccccc1 the results were MazF activator inactive, BoNT F protease inactive, Anthrax LF inh2 inactive, Autofluor counter 20162 and BoNT A protease inconclusive.
`O=C(COc1ccc(F)cc1)NCC1CCCO1` (centres undefined) gave MazF activator inactive, BoNT F protease inactive, Anthrax LF inh2 inactive, Autofluor counter 24747 and BoNT A protease inconclusive.
COc1cccc(C(=O)Nc2cc([N+](=O)[O-])ccc2N2CCN(C)CC2)c1 was read as MazF activator inactive, BoNT F protease inactive, Anthrax LF inh2 inactive, Autofluor counter 24311 and BoNT A protease inactive.
Screening Cc1ccc2[nH]c(=O)c(CN(CC3CCCO3)S(=O)(=O)c3c(C)ccc4nsnc34)cc2c1 (centres undefined) returned MazF activator inactive, BoNT F protease inactive, Anthrax LF inh2 inactive, Autofluor counter 19816 and BoNT A protease inconclusive.
`CN(Cc1ccno1)Cc1cn(Cc2ccccc2)nc1-c1ccc2c(c1)OCO2` gave MazF activator inactive, BoNT F protease inactive, Anthrax LF inh2 inactive, Autofluor counter inactive and BoNT A protease inactive.
CCSc1nnc([C@H](Cc2ccccc2)NC(=O)OC(C)(C)C)o1 was read as MazF activator inactive, BoNT F protease inactive, Anthrax LF inh2 inactive, Autofluor counter 23861 and BoNT A protease inactive.
O=C1N(Cc2cccc(Cl)c2)C[C@@H]2C[C@@H](c3ccc4nonc4c3)N3CCC[C@@]123 was read as MazF activator inactive, BoNT F protease inactive, Anthrax LF inh2 inactive, Autofluor counter inactive and BoNT A protease inactive.
Screening CCc1nc(N2CCCCC2C)c2oc3ccccc3c2n1 (centres undefined) returned MazF activator inactive, BoNT F protease inactive, Anthrax LF inh2 inactive, Autofluor counter 19411 and BoNT A protease inactive.
Cc1ccc(/C=C2\CCC3=C2OC(N)=C(C#N)C3c2ccc(C)cc2)cc1 (centres undefined) was read as MazF activator inactive, BoNT F protease 42, Anthrax LF inh2 inactive, Autofluor counter inactive and BoNT A protease inactive.
`Cc1ccc(S(=O)(=O)c2nc(Nc3ccccc3C#N)sc2Cl)cc1` gave MazF activator inactive, BoNT F protease inactive, Anthrax LF inh2 inactive, Autofluor counter inactive and BoNT A protease inactive.
For COc1ccc(-c2nc(-n3c(C)c(C(C)=O)c(C(C)=O)c3C)sc2C)cc1OC the results were MazF activator inactive, BoNT F protease inactive, Anthrax LF inh2 inactive, Autofluor counter inactive and BoNT A protease inactive.
For COCCn1c(SC(C)C(=O)NCC2CCCO2)nc2sc3c(c2c1=O)CCC3 (centres undefined) the results were MazF activator inactive, BoNT F protease inactive, Anthrax LF inh2 inactive, Autofluor counter inactive and BoNT A protease inactive.
Screening CCC(C)[C@H](NC(=O)NCc1ccccn1)C(=O)OC (some centres undefined) returned MazF activator inactive, BoNT F protease inactive, Anthrax LF inh2 inactive, Autofluor counter 16131 and BoNT A protease inactive.
`CCOC(=O)[C@]12CCC=C1N(Cc1ccc(Cl)cc1Cl)C(=O)[C@H](CC(=O)NCc1cccc(C(F)(F)F)c1)C2` gave BoNT F protease inactive, Anthrax LF inh2 inactive, Autofluor counter inactive and BoNT A protease inactive.
Screening O=C(O)c1ccc2c(=O)[nH]c(CCl)nc2c1 returned MazF activator inactive, BoNT F protease inactive, Anthrax LF inh2 inactive, Autofluor counter inactive and BoNT A protease inactive.
`Cc1cc(C)c2oc(C(=O)N3CCN(Cc4ccccc4)CC3)cc(=O)c2c1` gave MazF activator inactive, BoNT F protease inactive, Anthrax LF inh2 inactive, Autofluor counter inactive and BoNT A protease inactive.
For Cc1cc(NC(=O)Cc2ccccc2)c2ccccc2n1 the results were MazF activator inactive, BoNT F protease inactive, Anthrax LF inh2 inactive, Autofluor counter inactive and BoNT A protease inactive.
O=C(Oc1c(Cl)cc(Cl)c2cccnc12)N1CCOCC1 was read as MazF activator inactive, BoNT F protease inactive, Anthrax LF inh2 inconclusive, Autofluor counter inconclusive and BoNT A protease inconclusive.
For Cc1ccc(-c2nc(NC(=O)CSc3nnc(C)s3)ns2)cc1 the results were MazF activator inactive, BoNT F protease inactive, Anthrax LF inh2 inactive, Autofluor counter inactive and BoNT A protease inactive.
For COc1ccc(C2(C)NC(=O)NC2=O)cc1OC (centres undefined) the results were MazF activator inactive, BoNT F protease inactive, Anthrax LF inh2 inactive, Autofluor counter inactive and BoNT A protease inactive.

Bioassay records: PubChem, several laboratories
